# Assay results published in PubChem BioAssay (NCATS).
# Several values for one entry are separate records, joined by “and”; a condition that tells them apart may be missing. Equal entries are not always repeated. Records with an inconclusive call do not appear. Activity calls are given as the source filed them. Unless noted, calls come from the whole dose curve; as a rule, active = well fitted curve in the direction sought with a large enough effect; inconclusive = small, poorly fitted or top-dose-only effect, or another doubt; inactive = no such curve, though single readings can be large; an effect the other way counts as inactive or inconclusive.
# Assays:
# [1] = qHTS Assay for Identifying Gametocytocidal Compounds (AID 743244);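 note: % is set by controls: 0 for no effect and ±100 for the full control effect; actives lower the fluorescent signal which means gametocytes are killed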; conditions: P. falciparum 3D7 stage III-V gametocytes, alamarBlue, 72 h; max response: stronger effect = lower value
# Procedure, shortened: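 Stage III-V P. falciparum 3D7 gametocytes, 20,000 per well, were exposed to compounds for 72 h at 37C, 5% CO2. AlamarBlue was then added for 24 h and viability was read as fluorescence at Ex 525/Em 598 nm.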
# [2] = qHTS profiling for inhibitors of Plasmodium falciparum (3D7) proliferation (AID 743322);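 note: infected erythrocytes exposed to compound for 72 h before lysis; 100% = DMSO vehicle wells and 0% = 0.29 µM artemisinin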; conditions: P. falciparum 3D7 proliferation, at 28.7 µM (top of the series)
# Procedure, shortened: (§1)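 Parasite DNA was quantified by SYBR Green I fluorescence (ex 485, em 535 nm) after overnight lysis in saponin/Triton buffer at room temperature. Cultures at 0.3% parasitemia and 2.5% hematocrit were first exposed to compound for 72 h at 37 C; signals were normalised to artemisinin (0.29 uM) and vehicle wells.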
# [3] = qHTS profiling for inhibitors of Plasmodium falciparum (DD2) proliferation (AID 743323; call rule not given here); conditions: at 28.7 µM (top of the series), lower = more inhibition
# Procedure, shortened: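 Parasite proliferation measured via DNA-dye fluorescence, as uninfected erythrocytes lack DNA. Cultures at 0.3% parasitemia and 2.5% hematocrit incubated 72 h with compound; signal scaled between vehicle and 0.29 uM artemisinin wells.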
# [4] = qHTS profiling for inhibitors of Plasmodium falciparum (HB3) proliferation (AID 743324); conditions: Plasmodium falciparum HB3 blood-stage proliferation; at 28.7 µM (top of the series);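 note: 100% = DMSO vehicle wells and 0% = artemisinin-treated control wells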
# Procedure, shortened: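 SYBR Green fluorescence (485 ex/535 em) of lysed cultures, incubated overnight at room temperature in the dark, quantifies parasite DNA. Infected erythrocytes at 0.3% parasitemia and 2.5% hematocrit were exposed 72 h; values normalized to DMSO and 0.29 uM artemisinin controls.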
# [5] = qHTS profiling of the MIPE4 collection as inhibitors of Plasmodium falciparum (3D7) proliferation (AID 743344; call rule not given here;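 note: scaled between DMSO vehicle wells and 0.29 µM artemisinin as full inhibition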); conditions: P. falciparum 3D7 in erythrocytes, SYBR Green DNA fluorescence, 72 h; at 28.5 µM (top of the series) unless noted
# Procedure, shortened: as §1
# [6] = qHTS profiling of the MIPE4 collection as inhibitors of Plasmodium falciparum (DD2) proliferation (AID 743345; call rule not given here); conditions: P. falciparum Dd2 in erythrocytes, SYBR Green DNA, 72 h; at 28.5 µM (top of the series) unless noted
# Procedure, shortened: as §1
# [7] = qHTS profiling of the MIPE4 collection as inhibitors of Plasmodium falciparum (DD2) proliferation (Rep 2) (AID 743346; call rule not given here); conditions: P. falciparum Dd2 in erythrocytes, SYBR Green DNA, 72 h; at 28.5 µM (top of the series) unless noted
# Procedure, shortened: as §1
# [8] = qHTS profiling of the MIPE4 collection as inhibitors of Plasmodium falciparum (HB3) proliferation (AID 743347; call rule not given here;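 note: plate controls were DMSO vehicle wells for no effect and artemisinin wells for full effect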); conditions: P. falciparum HB3 in erythrocytes, SYBR Green DNA, 72 h; at 28.5 µM (top of the series) unless noted
# Procedure, shortened: as §1
# [9] = High-throughput drug toxicity screening in the BPDCN cell line Gen2.2 (AID 1224824; call rule not given here;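 note: cells exposed to compounds for 48 h before reading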); conditions: Gen2.2 BPDCN cells; at 45.8 µM (top of the series) unless noted
# Procedure, shortened: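 CellTiter-Glo luminescence after 48 h compound exposure of Gen2.2 cells; percent activity set with DMSO as 100% and bortezomib (9.2 uM final) as 0%. Cells seeded at 500 per well, RPMI + 10% FBS, 37 °C.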
# [10] = qHTS for compounds that reverse cellular toxicity of Amyloid beta (A-beta) peptide in yeast: LOPAC Validation Assay (AID 720559);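 note: plate controls were DMSO for no effect and equimolar ferric chloride plus clioquinol rescue for full effect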
# Procedure, shortened: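 OD600 growth readout after 48 hr at 30 C; A-beta-toxic yeast plus pinned compounds in medium. Normalization: DMSO = negative, equimolar FeCl3 + clioquinol = positive.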
# [11] = qHTS for Activators of Parkin Expression: LOPAC Validation Assay (NLuc Reporter) (AID 720572)
# Procedure, shortened: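 NLuc signal, read 10 min after reagent and following a prior FLuc read, is normalized to DMSO (0) and positive controls (100%). Cells: neuronal Parkin-promoter coincidence reporter line; compounds tested 7-point, 24 h, 37 C, 5% CO2.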
# [12] = qHTS for Activators of Parkin Expression: LOPAC Validation Assay (FLuc Reporter) (AID 720573)
# Procedure, shortened: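 FLuc luminescence read-out from a neuronal line expressing a Parkin-promoter-driven coincidence reporter. Cells treated 24 h at 37 C, 5% CO2 with compounds at 7 concentrations; signal increase normalized to DMSO and positive control.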
# [13] = target: T1, Hexokinase-4 (Homo sapiens) + Glucokinase regulatory protein (Homo sapiens) (UniProt P35557+Q14397); assay: qHTS assay for inhibitors of recombinant human GCK-GKRP interaction: ADP-Glo assay (AID 743206);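 note: plate controls were DMSO plus enzyme for no effect and no enzyme for full effect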
# Procedure, shortened: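 Pin-transferred compounds meet a 15 nM GST-GCK/15 nM FLAG-GKRP/2 uM S6P mix (dispense concentrations). ATP is then added to 0.4 mM final with 5 mM glucose, and the reaction runs 60 min at room temperature. ADP is quantified luminescently.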
# [14] = target: T1, Hexokinase-4 (Homo sapiens) + Glucokinase regulatory protein (Homo sapiens); assay: qHTS assay for inhibitors of recombinant human GCK-GKRP interaction: HTRF assay (AID 743207);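 note: 0% = DMSO with GCK present and -100% = DMSO wells lacking GCK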
# Procedure, shortened: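 HTRF read-out (ex 320 nm; 615/665 nm emission) after 60 min RT equilibration of 5 nM GST-GCK, 5 nM FLAG-GKRP, 2 uM S6P, compound and anti-FLAG/anti-GST detection antibodies; signal normalized between DMSO wells with and without GCK.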
# [15] = qHTS assay for small molecule agonists of the antioxidant response element (ARE) signaling pathway measured by Nrf2-dependant transcriptional activity (AID 720636; active = well fitted curve in the direction sought with a large enough effect in the repeat runs; an effect the other way counts as inactive or inconclusive;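 note: HepG2 cells with an ARE-driven luciferase reporter; % of control where 0% means no effect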)
# Procedure, shortened: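 We exposed ARE-luc HepG2 cells, seeded in assay medium with 1% dialyzed FBS and allowed 6 hr to adhere, to test compounds overnight (16 hr, 37 C) before measuring luciferase with ONE-Glo.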
# [16] = qHTS assay for small molecule antagonists of the retinoid-related orphan receptor gamma (ROR-gamma) signaling pathway - cell viability counter screen (AID 720652; active = well fitted curve in the direction sought with a large enough effect in the repeat runs; an effect the other way counts as inactive or inconclusive;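 note: CHO reporter cells with doxycycline-induced ROR-gamma expression; compound exposure lasted 16 hr before ATP read; % is set by controls: 0 for no effect and ±100 for the full control effect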)
# Procedure, shortened: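 CHO RORE-LUC/TET-ROR line, 1,000 cells/well, 37 C 5% CO2 5 hr; cpd or DMSO + doxycycline induction, 16 hr. CellTiter-Glo, 30 min RT, luminescence = ATP content.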
# [17] = qHTS assay for small molecule agonists of the antioxidant response element (ARE) signaling pathway measured by Nrf2-dependant transcriptional activity - cell viability counter screen (AID 720653; active = well fitted curve in the direction sought with a large enough effect in the repeat runs; an effect the other way counts as inactive or inconclusive; note: % is set by controls: 0 for no effect and ±100 for the full control effect); conditions: ARE-bla HepG2 viability, CellTiter-Glo ATP luminescence, 16 h; max response: stronger effect = lower value
# Procedure, shortened: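 ARE-bla HepG2 cells treated with compounds for 16 h at 37C; this counter screen measures viability as intracellular ATP by CellTiter-Glo luminescence after 30 min at room temperature.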
# [18] = qHTS assay for cell viability of HEK293 cells (AID 743288); conditions: ATP luminescence (CellTiter-Glo), 18 h; max response: stronger effect = lower value; note: % is set by controls: 0 for no effect and ±100 for the full control effect; nearly all actives have a fitted effect of over 50% in size
# Procedure, shortened: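 ATP luminescence (CellTiter-Glo) reports metabolically competent cell number after parental HEK293 cells, 2,000/well, were treated with DMSO-dissolved compounds for 18 h at 37 C; reagent incubation 30 min, room temperature.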
# [19] = qHTS assay for cell viability of the p53RE-bla HCT-116 cell line (AID 743292); note: % is set by controls: 0 for no effect and ±100 for the full control effect; nearly all actives have a fitted effect of over 55% in size
# Procedure, shortened: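 In this qHTS counter-screen, metabolically competent p53RE-bla HCT-116 cells were counted via their ATP content. Compounds were applied for 16 h at 37 C and luciferase-coupled luminescence was measured.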
# T1 sequence (P35557 whole entry, looked up): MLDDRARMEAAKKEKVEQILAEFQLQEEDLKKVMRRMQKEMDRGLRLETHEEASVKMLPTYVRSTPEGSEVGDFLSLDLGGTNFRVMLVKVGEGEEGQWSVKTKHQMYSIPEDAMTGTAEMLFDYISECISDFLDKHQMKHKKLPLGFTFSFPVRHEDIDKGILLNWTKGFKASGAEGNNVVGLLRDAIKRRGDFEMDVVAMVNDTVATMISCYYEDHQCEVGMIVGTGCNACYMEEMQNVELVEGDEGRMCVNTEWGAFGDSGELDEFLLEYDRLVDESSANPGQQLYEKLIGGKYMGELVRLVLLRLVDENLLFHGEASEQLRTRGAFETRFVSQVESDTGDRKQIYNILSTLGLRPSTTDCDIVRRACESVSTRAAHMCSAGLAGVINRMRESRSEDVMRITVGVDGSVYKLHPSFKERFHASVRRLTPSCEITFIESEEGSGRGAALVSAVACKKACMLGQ
# T1 sequence (Q14397 whole entry, looked up): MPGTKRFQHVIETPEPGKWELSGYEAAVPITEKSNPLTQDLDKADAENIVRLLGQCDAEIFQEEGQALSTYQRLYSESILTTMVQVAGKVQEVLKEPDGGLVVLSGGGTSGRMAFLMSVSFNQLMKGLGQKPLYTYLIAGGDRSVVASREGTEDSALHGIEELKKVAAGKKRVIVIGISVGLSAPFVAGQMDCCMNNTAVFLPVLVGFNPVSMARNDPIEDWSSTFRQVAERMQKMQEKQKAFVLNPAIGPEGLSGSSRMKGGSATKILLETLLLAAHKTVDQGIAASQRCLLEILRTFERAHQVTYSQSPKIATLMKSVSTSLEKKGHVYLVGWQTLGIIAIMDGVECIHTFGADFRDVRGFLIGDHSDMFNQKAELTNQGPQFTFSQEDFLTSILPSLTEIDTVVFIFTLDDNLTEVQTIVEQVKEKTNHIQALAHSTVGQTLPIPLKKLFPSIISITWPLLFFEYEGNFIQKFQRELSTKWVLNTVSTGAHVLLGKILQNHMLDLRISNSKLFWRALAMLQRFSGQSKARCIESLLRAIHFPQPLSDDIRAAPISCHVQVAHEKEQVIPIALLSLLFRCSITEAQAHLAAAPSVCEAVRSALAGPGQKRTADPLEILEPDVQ
smiles,measurement,setting,value
CS(=O)(=O)CCNCc1ccc(-c2ccc3ncnc(Nc4ccc(OCc5cccc(F)c5)c(Cl)c4)c3c2)o1,max response,[1],-3.58% (inactive) and 12% (inactive)
same,remaining parasite growth % (stronger effect = lower value),[2],0.561%
same,"activity, percent of control",[3],12.2%
same,"remaining proliferation (% of control), lower = more inhibition",[4],1.42%
same,"parasite growth, % of DMSO control",[5],8.87%
same,"parasite growth remaining, % of DMSO control (lower = more inhibition)",[6],7.86%
same,"parasite growth, % of control (lower = inhibition)",[7],51.8%
same,"growth, % of control",[8],13%
same,"cell viability, % of control (lower = more cytotoxic)",[9],4.7%
O=C1Cc2cc(CCN3CCN(c4nsc5ccccc45)CC3)c(Cl)cc2N1,outcome,[10],inactive
same,outcome,[11],inactive
same,Potency,[12],inactive
same,Potency,[13],inactive
same,Potency,[14],inactive
same,max response,[1],-0.117% (inactive) and 9.6% (inactive)
same,"parasite growth, % of DMSO control",[5],14.8%
same,"parasite growth, % of control (lower = inhibition)",[7],20.5%
same,"growth, % of control",[8],9.47%
same,"cell viability, % of control (lower = more cytotoxic)",[9],199%
NC(CO)C(=O)NNCc1ccc(O)c(O)c1O (stereo unspecified),outcome,[10],inactive
same,outcome,[11],inactive
same,Potency,[12],inactive
same,Potency,[13],inactive
same,Potency,[14],inactive
same,max response,[1],0.751% (inactive)
same,"parasite growth, % of DMSO control",[5],84.1%
same,"parasite growth, % of control (lower = inhibition)",[7],89.1%
same,"growth, % of control",[8],99.5%
same,"cell viability, % of control (lower = more cytotoxic)",[9],86.9%
COc1nc(C)nc(Cl)c1NC1=NCCN1,outcome,[10],inactive
same,outcome,[11],inactive
same,Potency,[12],inactive
same,Potency,[13],inactive
same,Potency,[14],inactive
same,max response,[1],0.253% (inactive) and 33% (inactive)
same,"parasite growth, % of DMSO control",[5],89.8%
same,"parasite growth, % of control (lower = inhibition)",[7],92.6%
same,"growth, % of control",[8],98.4%
same,"cell viability, % of control (lower = more cytotoxic)",[9],136%
O=C(C1CCCCC1)N1CC(=O)N2CCc3ccccc3C2C1 (stereo unspecified),outcome,[10],inactive
same,max response,[1],3.64% (inactive) and 8.77% (inactive)
same,"parasite growth, % of DMSO control",[5],61.4%
same,"parasite growth remaining, % of DMSO control (lower = more inhibition)",[6],89.3%
same,"cell viability, % of control (lower = more cytotoxic)",[9],246%
CC(C)(C)C(=O)Oc1ccc(S(=O)(=O)Nc2ccccc2C(=O)NCC(=O)O)cc1,max response,[1],3.13% (inactive)
same,"parasite growth, % of DMSO control",[5],101%
same,"parasite growth remaining, % of DMSO control (lower = more inhibition)",[6],92.3%
same,"parasite growth, % of control (lower = inhibition)",[7],91.4%
same,"growth, % of control",[8],67.9%
same,"cell viability, % of control (lower = more cytotoxic)",[9],103%
CC(C(=O)O)c1cccc(C(=O)c2ccccc2)c1 (stereo unspecified),outcome,[10],inactive
same,outcome,[11],inactive
same,Potency,[12],inactive
same,max response,[1],3.48% (inactive) and 27.8% (inactive)
same,"cell viability, % of control (lower = more cytotoxic)",[9],152%
C[C@@H]1CC(=O)NN=C1c1ccc(NN=C(C#N)C#N)cc1,max response,[1],16.6% (inactive)
same,"parasite growth, % of DMSO control",[5],8.76%
same,"parasite growth, % of control (lower = inhibition)",[7],33.2%
same,"growth, % of control",[8],9.14%
same,"cell viability, % of control (lower = more cytotoxic)",[9],7.71%
COc1ccc(CCN(C)CCCC(C#N)(c2ccc(OC)c(OC)c2)C(C)C)cc1OC (stereo unspecified),outcome,[11],inactive
same,Potency,[12],inactive
same,outcome,[15],inactive
same,Potency,[16],inactive
same,max response,[17],-18% (inactive)
same,Potency,[13],inactive
same,Potency,[14],inactive
same,max response,[18],0.749% (inactive)
same,Potency,[19],inactive
same,"cell viability, % of control (lower = more cytotoxic)",[9],96.5% [at 92.2 µM]
CC(=O)OCC(CCn1cnc2cnc(N)nc21)COC(C)=O,max response,[1],13.8% (inactive)
same,"parasite growth, % of DMSO control",[5],99.1%
same,"parasite growth remaining, % of DMSO control (lower = more inhibition)",[6],136%
same,"parasite growth, % of control (lower = inhibition)",[7],91.8%
same,"growth, % of control",[8],98.2%
same,"cell viability, % of control (lower = more cytotoxic)",[9],153%
NCCc1cnc[nH]1,outcome,[10],inactive
same,outcome,[11],inactive
same,Potency,[12],inactive
same,Potency,[13],inactive
same,Potency,[14],inactive
same,max response,[1],8.45% (inactive) and 33% (inactive)
same,"parasite growth, % of DMSO control",[5],95.8%
same,"parasite growth, % of control (lower = inhibition)",[7],109%
same,"growth, % of control",[8],108%
same,"cell viability, % of control (lower = more cytotoxic)",[9],166%
NC(=O)OCC(COC(N)=O)c1ccccc1,outcome,[10],inactive
same,outcome,[11],inactive
same,Potency,[12],inactive
same,Potency,[13],inactive
same,Potency,[14],inactive
same,max response,[1],0.706% (inactive) and 21.3% (inactive)
same,"parasite growth, % of DMSO control",[5],97.2%
same,"parasite growth, % of control (lower = inhibition)",[7],95.5%
same,"growth, % of control",[8],63.7%
same,"cell viability, % of control (lower = more cytotoxic)",[9],156%
